Each structure is given as a SMILES string. Several values for one entry are separate records, joined by “and”; a condition that tells them apart may be missing. Identical values can stand only once. The source holds several records for some structures; these can differ, active in one and inactive in another. Activity calls are given as the source filed them. How the source made its calls: active means hit-call score of the fitted dose curve at least 0.9, where 1 is the maximum; inactive means score below 0.9.

By AC50 is commonly meant the concentration at which the activity in the assay is half-maximal.

Read-out in assay [1]: Interleukin-1 alpha (IL1a), IL1A (gene 3552)
As to the kind of experiment: BSK_KF3CT_IL1a: BioMAP Diversity Plus: KF3CT Assay for Interleukin-1 alpha (IL1a) Biomarker Activity (AID 2283070). Particulars: primary human keratinocytes with fibroblasts; actives raise or lower the signal. Summed up:
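Human keratinocyte plus foreskin fibroblast primary co-culture, sampled 24 h after chemical dosing. IL-1a measured by ELISA; responses fitted bidirectionally against DMSO baseline (negative control), so gain or loss of signal both count.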

Read-out in assay [2]: TIMP metallopeptidase inhibitor 2 (TIMP2), TIMP2 (gene 7077)
As to the kind of experiment: BSK_KF3CT_TIMP2: BioMAP Diversity Plus: KF3CT Assay for TIMP metallopeptidase inhibitor 2 (TIMP2) Biomarker Activity (AID 2283071). The note with it: primary human keratinocytes with fibroblasts; actives raise or lower the signal. In a few lines: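 Cells: human keratinocytes co-cultured with foreskin fibroblasts. Treat with chemical, 24 h. Measure TIMP-2 by ELISA; fit curves bidirectionally vs DMSO baseline.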

Read-out in assay [3]: C-C motif chemokine 2 (Homo sapiens) (UniProt P13500)
As to the kind of experiment: BSK_KF3CT_MCP1: BioMAP Diversity Plus: KF3CT Assay for Monocyte Chemoattractant Protein 1 (MCP1/CCL2) Biomarker Activity (AID 2283073). The note with it: primary human keratinocytes with fibroblasts; actives raise or lower the signal. Summed up:
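ELISA read-out of MCP-1, 24 h post-dose, in primary human skin keratinocytes co-cultured with fibroblasts. Parallel SRB staining monitors cytotoxicity; changes fitted both directions relative to DMSO.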

Read-out in assay [4]: Matrix Metallopeptidase 9 (MMP9), MMP9 (gene 4318)
As to the kind of experiment: BSK_KF3CT_MMP9: BioMAP Diversity Plus: KF3CT Assay for Matrix Metallopeptidase 9 (MMP9) Biomarker Activity (AID 2283074).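 On AC50: MMP9 protein level quantified by ELISA in the co-culture.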 The note with it: primary human keratinocytes with fibroblasts; actives raise or lower the signal. In a few lines:
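Keratinocyte plus foreskin fibroblast human primary skin co-culture was dosed with chemical and MMP-9 was quantified by ELISA 24 h later. Bidirectional curve fitting used DMSO as negative control and activity baseline.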

Read-out in assay [5]: urokinase plasminogen activator (uPA), PLAU (gene 5328)
As to the kind of experiment: BSK_KF3CT_uPA: BioMAP Diversity Plus: KF3CT Assay for urokinase plasminogen activator (uPA) Biomarker Activity (AID 2283075). Particulars: primary human keratinocytes with fibroblasts; actives raise or lower the signal. Summed up: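 Human keratinocyte plus foreskin fibroblast primary co-culture exposed to chemical for 24 h. uPA levels were quantified by ELISA, and activity was fitted bidirectionally against a DMSO negative-control baseline.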

Read-out in assay [6]: CD40, CD40 (gene 958)
As to the kind of experiment: BSK_LPS_CD40: BioMAP Diversity Plus: LPS Assay for CD40 Biomarker Activity (AID 2283076). The note with it: primary human HUVEC with PBMC; actives raise or lower the signal. Summed up: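 In the LPS system of human endothelial cells with peripheral blood mononuclear cells, CD40 levels were read by ELISA 24 h post-treatment. Signal changes in either direction were fitted against the DMSO baseline, with parallel SRB protein staining.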

Read-out in assay [7]: Interleukin-8 (IL8), CXCL8 (gene 3576)
As to the kind of experiment: BSK_LPS_IL8: BioMAP Diversity Plus: LPS Assay for Interleukin-8 (IL8) Biomarker Activity (AID 2283078). The note with it: primary human HUVEC with PBMC; actives raise or lower the signal. In a few lines: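 ELISA read-out of IL-8 after 24 h chemical treatment of LPS-activated endothelial/PBMC human primary co-cultures. Changes either up or down relative to DMSO; overt cytotoxicity checked by sulforhodamine B staining in parallel wells.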

Assay [8] is described as follows: BSK_LPS_SRB: Viability Assessment in the BioMAP Diversity Plus: LPS Assay (AID 2283079).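 Further: total protein by sulforhodamine B absorbance as a cytotoxicity measure; measured one day after compound addition.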 Particulars: primary human HUVEC with PBMC. Summed up:
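SRB viability endpoint: cells fixed with 10% TCA, stained with 0.1% SRB, read at 560 nm, 24 h post-dose. HUVEC/PBMC co-culture; signal change in either direction scored relative to DMSO.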

Read-out in assay [9]: Interleukin-1 alpha (IL1a), IL1A (gene 3552)
As to the kind of experiment: BSK_LPS_IL1a: BioMAP Diversity Plus: LPS Assay for Interleukin-1 alpha (IL1a) Biomarker Activity (AID 2283080). The note with it: primary human HUVEC with PBMC; actives raise or lower the signal. In a few lines:
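Readout is IL-1a level by ELISA, 24 h post-dose, fitted as gain or loss relative to DMSO. System: LPS-activated human primary co-culture of vascular endothelium and peripheral blood mononuclear cells, with parallel SRB total-protein cytotoxicity.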

Assay [10] is described as follows: BSK_LPS_PGE2: BioMAP Diversity Plus: LPS Assay for Prostaglandin E2 (PGE2) Biomarker Activity (AID 2283082).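 On AC50: secreted prostaglandin E2 measured by ELISA in LPS-stimulated co-culture.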 Particulars: primary human HUVEC with PBMC; actives raise or lower the signal. In a few lines: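 LPS-activated HUVEC/PBMC co-culture; cmpd dosed, 24 h; PGE2 by ELISA; bidirectional fit vs DMSO; SRB (0.1%, TCA-fixed, 560 nm) in parallel plates for overt cytotox.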

Read-out in assay [11]: Macrophage colony-stimulating factor (MCSF), CSF1 (gene 1435)
As to the kind of experiment: BSK_LPS_MCSF: BioMAP Diversity Plus: LPS Assay for Macrophage colony-stimulating factor (MCSF) Biomarker Activity (AID 2283083). Particulars: primary human HUVEC with PBMC; actives raise or lower the signal. Summed up:
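Bidirectional fitting against DMSO was applied to M-CSF levels read by ELISA at 24 h post-dose. The system pairs human umbilical vein endothelium with peripheral blood mononuclear cells; parallel SRB staining tracked cytotoxicity.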

Read-out in assay [12]: Tissue Factor, F3 (gene 2152)
As to the kind of experiment: BSK_LPS_TissueFactor: BioMAP Diversity Plus: LPS Assay for Tissue Factor Biomarker Activity (AID 2283084). Particulars: primary human HUVEC with PBMC; actives raise or lower the signal. In a few lines: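 Compound was added to an endothelial cell/PBMC co-culture, and after 24 h tissue factor (CD142) was read by ELISA. Gain or loss of signal was fitted against a DMSO baseline, and parallel SRB staining (560 nm) tracked overt cytotoxicity.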

Read-out in assay [13]: Tumor necrosis factor (Homo sapiens) (UniProt P01375)
As to the kind of experiment: BSK_LPS_TNFa: BioMAP Diversity Plus: LPS Assay for Tumour Necrosis Factor alpha (TNFa) Biomarker Activity (AID 2283085).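 On AC50: TNFa protein level quantified by ELISA in the co-culture.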 Particulars: primary human HUVEC with PBMC; actives raise or lower the signal. Summed up: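 Read-out is ELISA of TNFa in primary human endothelial cell–PBMC co-cultures at 24 h after compound. Activity in either direction was fitted against DMSO.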

Read-out in assay [14]: Vascular cell adhesion molecule 1 (VCAM1), VCAM1 (gene 7412)
As to the kind of experiment: BSK_LPS_VCAM1: BioMAP Diversity Plus: LPS Assay for Vascular cell adhesion molecule 1 (VCAM1) Biomarker Activity (AID 2283086). The note with it: primary human HUVEC with PBMC; actives raise or lower the signal. In a few lines: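 HUVEC + PBMC co-culture, LPS system; compound 24 h; VCAM-1 by ELISA; bidirectional fit vs DMSO control; parallel SRB (0.1%, TCA-fixed, 560 nm) for cytotoxicity.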

Read-out in a further assay: CD38, CD38 (gene 952)
As to the kind of experiment: BSK_SAg_CD38: BioMAP Diversity Plus: SAg Assay for CD38 Biomarker Activity (AID 2283087). The note with it: primary human HUVEC with PBMC; actives raise or lower the signal. In a few lines: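 Human HUVEC plus PBMC co-culture stimulated with superantigen; CD38 measured by ELISA 24 h after chemical dosing. Fluorescence read-out, bidirectional fit against DMSO; cytotoxicity tracked in parallel by SRB and Alamar Blue.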

Read-out in assay [15]: CD40, CD40 (gene 958)
As to the kind of experiment: BSK_SAg_CD40: BioMAP Diversity Plus: SAg Assay for CD40 Biomarker Activity (AID 2283088). The note with it: primary human HUVEC with PBMC; actives raise or lower the signal. Summed up:
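CD40 is measured by fluorescence ELISA in an endothelial/PBMC primary human co-culture at 24 h post-dose. Fitting is bidirectional, DMSO baseline. Parallel SRB staining (560 nm) flags cytotoxicity.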

Read-out in the next assay: CD69, CD69 (gene 969)
As to the kind of experiment: BSK_SAg_CD69: BioMAP Diversity Plus: SAg Assay for CD69 Biomarker Activity (AID 2283089). Particulars: primary human HUVEC with PBMC; actives raise or lower the signal. In a few lines:
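ELISA, fluorescence read-out: CD69 on human umbilical vein endothelial cell + PBMC co-culture, 24 h post-dosing. Gain or loss of signal fitted bidirectionally against DMSO baseline.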

Read-out in assay [16]: Monocyte Chemoattractant Protein-1 (MCP1), CCL2 (gene 6347)
As to the kind of experiment: BSK_LPS_MCP1: BioMAP Diversity Plus: LPS Assay for Monocyte Chemoattractant Protein-1 (MCP1) Biomarker Activity (AID 2283081). The note with it: primary human HUVEC with PBMC; actives raise or lower the signal. In a few lines: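 Secreted MCP-1 read by ELISA at 24 h post-dosing in an LPS-activated co-culture of endothelial cells with peripheral blood mononuclear cells. Fits run in both directions, DMSO as baseline; parallel SRB staining tracks overt cytotoxicity.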

Tumor necrosis factor (Homo sapiens), sequence (P01375 whole entry, looked up): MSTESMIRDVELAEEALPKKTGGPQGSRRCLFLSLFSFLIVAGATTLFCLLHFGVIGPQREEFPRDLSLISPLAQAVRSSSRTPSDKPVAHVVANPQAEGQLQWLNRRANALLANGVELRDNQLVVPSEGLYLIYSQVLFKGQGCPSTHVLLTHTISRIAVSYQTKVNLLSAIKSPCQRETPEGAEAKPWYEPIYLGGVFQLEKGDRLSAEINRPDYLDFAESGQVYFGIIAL

On to `C[N+](C)(C)CCCNS(=O)(=O)C(F)(F)C(F)(F)C(F)(F)C(F)(F)C(F)(F)C(F)(F)C(F)(F)C(F)(F)F`, for which the outcome is “inactive” in assay [1]; “inactive” in [2]; “inactive” in assay [3]; “inactive” in assay [5]; “inactive” in assay [12]; “inactive” in the assay with CD38, CD38 (gene 952). Further, the outcome with CD40, CD40 (gene 958) [15] is “inactive”; in the assay with CD69, CD69 (gene 969), “inactive”. Besides, the AC50 in [4] is 30 µM (active) and 44.7 µM (active); with CD40, CD40 (gene 958) [6] it was 42.8 µM (active) and 25.4 µM (active); in [7], 31.3 µM (active) and 39.7 µM (active); in assay [8] it was 22.5 µM (active) and 33.8 µM (active); in assay [9], 13.2 µM (active) and 30 µM (active); in [10], 19.3 µM (active) and 14.8 µM (active). For the same molecule, the AC50 in assay [11] was 46.7 µM (active) and 52.8 µM (active); in [12], 14.1 µM (active); in [13] it was 41 µM (active) and 28.3 µM (active); in [14], 45 µM (active) and 49.6 µM (active); in the assay with CD40, CD40 (gene 958) [15], 30 µM (active).

In the case of `CCOC(=O)C1=NOC(c2ccccc2)(c2ccccc2)C1`, the outcome in [1] was “inactive”; in assay [2] it was “inactive”; in assay [3] it was “inactive”; in [4], “inactive”; in assay [5] it was “inactive”; in the assay with CD40, CD40 (gene 958) [6], “inactive”. Moreover, the result in assay [7], in assay [8], in assay [9], in assay [10], in [11] and in assay [12] was inactive. Besides, the outcome in [13] was “inactive”; in assay [14] it was “inactive”; with CD38, CD38 (gene 952) it was “inactive”; with CD40, CD40 (gene 958) [15] it was “inactive”; in the assay with CD69, CD69 (gene 969), “inactive”.

With `CC1(C)CC(O)CC(C)(C)N1[O]`, the outcome in assay [1] was “inactive”; in assay [2], “inactive”; in assay [3], “inactive”; in assay [4] it was “inactive”; in assay [5], “inactive”; in the assay with CD40, CD40 (gene 958) [6], “inactive”. Moreover, the outcome in [7], in [8], in [16], in assay [10], in [11] and in assay [12] was inactive. Moreover, the outcome is “inactive” in assay [13]; “inactive” in assay [14]; “inactive” in the assay with CD38, CD38 (gene 952); “inactive” with CD40, CD40 (gene 958) [15]; “inactive” with CD69, CD69 (gene 969).
